# According to article PMC7862700, “An all-to-all approach to the identification of sequence-specific readers for epigenetic DNA modifications on cytosine”:
# Tests used:
# Experiment in all cases: DAPPL (digital affinity profiling via proximity ligation, sequencing); 10 mM Tris-HCl pH 7.5, 50 mM NaCl, 1 mM DTT, 4% glycerol, room temperature, 30 min; GST-TFs on glutathione beads, 16-mer random dsDNA library, 0.1% formaldehyde crosslink after washing; high values mean tight binding
# [1] = biological target: T1, FEV (Homo sapiens, UniProt Q99581 1-238); details: protein: recombinant; tags: N-terminal GST; dsDNA, one strand shown
# T1 sequence: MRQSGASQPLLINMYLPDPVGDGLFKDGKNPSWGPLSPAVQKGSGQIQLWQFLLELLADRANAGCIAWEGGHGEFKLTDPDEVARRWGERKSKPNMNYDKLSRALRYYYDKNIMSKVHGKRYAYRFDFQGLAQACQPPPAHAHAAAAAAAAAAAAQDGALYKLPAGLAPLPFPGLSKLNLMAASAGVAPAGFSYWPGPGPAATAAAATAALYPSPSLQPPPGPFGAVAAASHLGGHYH
# How it was run: (§1)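 The binding signal reported is, for every hexamer, its read frequency for a factor over its read frequency for the tag-only sample. Reads came from pools of yeast-expressed, GST-fused human transcription factors on glutathione beads, barcoded with DNA and mixed with that sample, which were incubated with 200 nmole of a random double-stranded 16-mer DNA library in Tris/NaCl/DTT/glycerol buffer at room temperature for 30 min. After washing, the pools were crosslinked with 0.1% formaldehyde, proximity-ligated with BsaI/T4 ligase for 1 h at 37 °C, PCR-amplified and sequenced on an Illumina NextSeq500.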
# [2] = biological target: ETV5 (Homo sapiens, UniProt P41161 1-510); details: protein: recombinant; tags: N-terminal GST; dsDNA, one strand shown
# How it was run: as §1
# [3] = biological target: HSF1 (Homo sapiens, UniProt Q00613 1-529); details: protein: recombinant; tags: N-terminal GST; chain copies: 3; dsDNA, one strand shown
# How it was run: as §1
# [4] = biological target: T2, SPIC (Homo sapiens, UniProt Q8N5J4 1-248); details: protein: recombinant; tags: N-terminal GST; dsDNA, one strand shown
# T2 sequence: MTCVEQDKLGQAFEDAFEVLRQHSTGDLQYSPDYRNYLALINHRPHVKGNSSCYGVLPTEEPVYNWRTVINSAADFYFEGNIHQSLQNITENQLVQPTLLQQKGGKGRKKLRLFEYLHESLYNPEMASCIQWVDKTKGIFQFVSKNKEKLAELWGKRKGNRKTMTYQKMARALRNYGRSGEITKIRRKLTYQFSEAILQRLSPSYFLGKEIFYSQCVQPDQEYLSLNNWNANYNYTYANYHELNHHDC
# How it was run: as §1
# [5] = biological target: ELF4 (Homo sapiens, UniProt Q99607 1-663); details: protein: recombinant; tags: N-terminal GST; dsDNA, one strand shown
# How it was run: as §1
# [6] = biological target: T3, ELK4 (Homo sapiens, UniProt P28324-2 1-405); details: protein: recombinant; tags: N-terminal GST; dsDNA, one strand shown
# T3 sequence: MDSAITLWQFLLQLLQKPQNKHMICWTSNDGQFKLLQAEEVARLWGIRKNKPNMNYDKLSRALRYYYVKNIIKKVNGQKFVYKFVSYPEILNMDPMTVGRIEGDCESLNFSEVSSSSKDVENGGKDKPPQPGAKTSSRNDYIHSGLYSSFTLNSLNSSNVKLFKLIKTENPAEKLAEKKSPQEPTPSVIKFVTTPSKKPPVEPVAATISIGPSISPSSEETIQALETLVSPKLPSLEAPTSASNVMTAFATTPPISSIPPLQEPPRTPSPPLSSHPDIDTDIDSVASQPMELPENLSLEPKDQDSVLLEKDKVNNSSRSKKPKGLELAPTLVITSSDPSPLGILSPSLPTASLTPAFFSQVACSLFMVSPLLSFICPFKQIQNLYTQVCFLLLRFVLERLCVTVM
# How it was run: as §1
# [7] = biological target: T4, ELF3 (Homo sapiens, UniProt P78545 1-371); details: protein: recombinant; tags: N-terminal GST; dsDNA, one strand shown
# T4 sequence: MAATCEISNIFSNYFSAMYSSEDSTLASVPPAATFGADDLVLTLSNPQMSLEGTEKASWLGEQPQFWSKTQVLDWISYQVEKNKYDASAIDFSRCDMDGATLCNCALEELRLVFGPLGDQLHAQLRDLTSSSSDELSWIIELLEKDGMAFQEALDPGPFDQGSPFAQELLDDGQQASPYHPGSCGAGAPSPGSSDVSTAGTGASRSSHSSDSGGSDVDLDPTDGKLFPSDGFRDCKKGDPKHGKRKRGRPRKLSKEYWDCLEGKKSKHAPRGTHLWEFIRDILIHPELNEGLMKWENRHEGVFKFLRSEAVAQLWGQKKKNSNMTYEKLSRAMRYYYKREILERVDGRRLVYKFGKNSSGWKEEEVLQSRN
# How it was run: as §1
# [8] = biological target: CRX (Homo sapiens, UniProt O43186 1-299); details: protein: recombinant; tags: N-terminal GST; dsDNA, one strand shown
# How it was run: as §1
# [9] = biological target: ETV1 (Homo sapiens, UniProt P50549 1-477); details: protein: recombinant; tags: N-terminal GST; dsDNA, one strand shown
# How it was run: as §1
# [10] = biological target: T5, ERF (Homo sapiens, UniProt P50548 1-548); details: protein: recombinant; tags: N-terminal GST; dsDNA, one strand shown
# T5 sequence: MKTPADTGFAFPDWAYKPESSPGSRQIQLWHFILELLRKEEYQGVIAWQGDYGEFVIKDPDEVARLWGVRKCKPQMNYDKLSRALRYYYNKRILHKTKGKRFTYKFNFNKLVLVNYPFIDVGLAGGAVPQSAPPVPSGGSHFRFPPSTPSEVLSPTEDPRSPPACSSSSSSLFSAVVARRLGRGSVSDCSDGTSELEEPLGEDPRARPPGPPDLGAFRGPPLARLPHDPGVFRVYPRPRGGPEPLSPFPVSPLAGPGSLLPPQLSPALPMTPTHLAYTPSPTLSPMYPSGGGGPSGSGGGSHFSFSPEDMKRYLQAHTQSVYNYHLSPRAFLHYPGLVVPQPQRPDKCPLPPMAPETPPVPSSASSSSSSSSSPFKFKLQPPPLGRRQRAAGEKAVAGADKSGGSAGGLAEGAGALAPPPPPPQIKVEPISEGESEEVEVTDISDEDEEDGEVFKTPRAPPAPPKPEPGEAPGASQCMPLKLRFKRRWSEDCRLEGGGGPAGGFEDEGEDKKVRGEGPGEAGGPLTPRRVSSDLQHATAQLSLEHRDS
# How it was run: as §1
# [11] = biological target: T6, ETV3L (Homo sapiens, UniProt Q6ZN32 1-361); details: protein: recombinant; tags: N-terminal GST; dsDNA, one strand shown
# T6 sequence: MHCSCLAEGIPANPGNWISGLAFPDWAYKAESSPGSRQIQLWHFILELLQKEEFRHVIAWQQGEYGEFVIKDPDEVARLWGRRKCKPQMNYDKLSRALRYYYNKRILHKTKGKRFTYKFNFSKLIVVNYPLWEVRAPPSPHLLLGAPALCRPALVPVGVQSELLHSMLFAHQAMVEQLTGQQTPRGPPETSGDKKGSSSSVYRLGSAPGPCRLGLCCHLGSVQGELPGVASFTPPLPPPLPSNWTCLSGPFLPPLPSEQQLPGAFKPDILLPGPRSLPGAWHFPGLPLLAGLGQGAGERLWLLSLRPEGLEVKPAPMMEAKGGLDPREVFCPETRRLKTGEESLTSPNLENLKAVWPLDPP
# How it was run: as §1
# [12] = biological target: T7, ETS2 (Homo sapiens, UniProt P15036 1-469); details: protein: recombinant; tags: N-terminal GST; dsDNA, one strand shown
# T7 sequence: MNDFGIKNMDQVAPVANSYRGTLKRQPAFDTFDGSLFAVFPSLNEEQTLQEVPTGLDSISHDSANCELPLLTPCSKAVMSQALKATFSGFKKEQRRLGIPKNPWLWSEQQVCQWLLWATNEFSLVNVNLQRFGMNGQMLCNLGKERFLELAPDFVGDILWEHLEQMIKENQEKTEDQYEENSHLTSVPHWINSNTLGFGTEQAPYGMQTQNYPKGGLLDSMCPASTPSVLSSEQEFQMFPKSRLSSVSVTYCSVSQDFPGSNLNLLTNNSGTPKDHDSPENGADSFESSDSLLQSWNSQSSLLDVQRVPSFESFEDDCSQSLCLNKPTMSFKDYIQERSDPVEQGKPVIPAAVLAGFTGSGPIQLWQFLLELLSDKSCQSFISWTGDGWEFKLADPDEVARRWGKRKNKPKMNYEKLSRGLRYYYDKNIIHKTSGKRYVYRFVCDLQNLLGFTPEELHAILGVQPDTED
# How it was run: as §1
# [13] = biological target: T8, SPDEF (Homo sapiens, UniProt O95238 1-335); details: protein: recombinant; tags: N-terminal GST; dsDNA, one strand shown
# T8 sequence: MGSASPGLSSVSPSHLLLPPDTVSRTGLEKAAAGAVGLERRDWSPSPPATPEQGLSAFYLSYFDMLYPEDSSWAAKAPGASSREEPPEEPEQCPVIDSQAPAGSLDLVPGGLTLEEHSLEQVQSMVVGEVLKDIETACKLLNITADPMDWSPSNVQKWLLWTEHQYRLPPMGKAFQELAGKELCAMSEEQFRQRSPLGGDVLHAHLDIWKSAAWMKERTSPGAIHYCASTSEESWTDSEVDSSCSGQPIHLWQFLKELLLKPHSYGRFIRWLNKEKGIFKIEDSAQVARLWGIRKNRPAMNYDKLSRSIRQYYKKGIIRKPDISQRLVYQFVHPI
# How it was run: as §1
# [14] = biological target: T9, ETV7 (Homo sapiens, UniProt Q9Y603 1-341); details: protein: recombinant; tags: N-terminal GST; dsDNA, one strand shown
# T9 sequence: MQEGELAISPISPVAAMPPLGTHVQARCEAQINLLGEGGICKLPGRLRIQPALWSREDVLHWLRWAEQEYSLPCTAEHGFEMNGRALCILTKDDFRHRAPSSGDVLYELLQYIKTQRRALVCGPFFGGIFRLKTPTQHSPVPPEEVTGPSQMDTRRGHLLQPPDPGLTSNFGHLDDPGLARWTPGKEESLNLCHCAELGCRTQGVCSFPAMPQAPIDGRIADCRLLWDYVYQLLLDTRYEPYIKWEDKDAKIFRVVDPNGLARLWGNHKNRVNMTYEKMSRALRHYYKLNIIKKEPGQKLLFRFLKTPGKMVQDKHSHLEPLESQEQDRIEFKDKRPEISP
# How it was run: as §1
# [15] = biological target: T10, ELF5 (Homo sapiens, UniProt Q9UKW6-2 1-255); details: protein: recombinant; tags: N-terminal GST; dsDNA, one strand shown
# T10 sequence: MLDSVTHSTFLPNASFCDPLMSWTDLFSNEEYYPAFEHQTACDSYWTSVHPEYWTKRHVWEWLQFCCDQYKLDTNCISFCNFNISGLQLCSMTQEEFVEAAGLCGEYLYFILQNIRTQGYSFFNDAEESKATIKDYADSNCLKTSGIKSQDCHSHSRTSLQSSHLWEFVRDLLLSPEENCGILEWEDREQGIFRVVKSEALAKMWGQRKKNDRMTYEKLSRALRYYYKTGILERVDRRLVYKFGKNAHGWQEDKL
# How it was run: as §1
# [16] = biological target: T11, ETV3 (Homo sapiens, UniProt P41162-2 1-143); details: protein: recombinant; tags: N-terminal GST; dsDNA, one strand shown
# T11 sequence: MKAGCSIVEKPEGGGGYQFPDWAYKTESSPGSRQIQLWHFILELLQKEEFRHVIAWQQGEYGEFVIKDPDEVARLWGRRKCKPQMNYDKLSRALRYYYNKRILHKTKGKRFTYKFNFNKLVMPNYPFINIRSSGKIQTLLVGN
# How it was run: as §1
# [17] = biological target: ETV6 (Homo sapiens, UniProt P41212 1-452); details: protein: recombinant; tags: N-terminal GST; dsDNA, one strand shown
# How it was run: as §1
# Sequence of CRX (O43186 whole entry): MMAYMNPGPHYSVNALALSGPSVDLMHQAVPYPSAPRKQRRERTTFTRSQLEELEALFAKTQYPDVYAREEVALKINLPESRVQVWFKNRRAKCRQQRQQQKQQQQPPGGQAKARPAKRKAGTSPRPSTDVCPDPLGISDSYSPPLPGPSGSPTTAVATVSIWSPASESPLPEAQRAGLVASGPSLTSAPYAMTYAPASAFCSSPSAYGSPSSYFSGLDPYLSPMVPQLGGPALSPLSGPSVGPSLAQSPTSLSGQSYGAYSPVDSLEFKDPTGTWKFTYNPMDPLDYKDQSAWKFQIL
# Sequence of ELF4 (Q99607 whole entry): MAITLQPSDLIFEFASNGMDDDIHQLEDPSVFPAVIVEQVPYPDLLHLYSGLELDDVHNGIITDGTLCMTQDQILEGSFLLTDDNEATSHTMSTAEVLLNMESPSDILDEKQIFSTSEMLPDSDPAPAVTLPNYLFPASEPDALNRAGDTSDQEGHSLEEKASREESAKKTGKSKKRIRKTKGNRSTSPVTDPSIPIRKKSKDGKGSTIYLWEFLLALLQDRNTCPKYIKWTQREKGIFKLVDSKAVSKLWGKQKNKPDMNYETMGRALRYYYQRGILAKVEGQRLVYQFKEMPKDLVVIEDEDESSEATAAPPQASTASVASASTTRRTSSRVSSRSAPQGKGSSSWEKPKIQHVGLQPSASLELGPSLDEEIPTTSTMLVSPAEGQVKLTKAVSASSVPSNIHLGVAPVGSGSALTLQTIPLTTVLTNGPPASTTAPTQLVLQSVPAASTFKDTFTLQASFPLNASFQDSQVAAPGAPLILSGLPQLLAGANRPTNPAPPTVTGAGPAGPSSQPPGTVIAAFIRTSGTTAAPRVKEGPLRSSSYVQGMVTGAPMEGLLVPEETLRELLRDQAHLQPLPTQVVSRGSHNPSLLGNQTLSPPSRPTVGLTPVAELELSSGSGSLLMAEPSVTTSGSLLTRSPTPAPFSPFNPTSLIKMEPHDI
# Sequence of ETV5 (P41161 whole entry): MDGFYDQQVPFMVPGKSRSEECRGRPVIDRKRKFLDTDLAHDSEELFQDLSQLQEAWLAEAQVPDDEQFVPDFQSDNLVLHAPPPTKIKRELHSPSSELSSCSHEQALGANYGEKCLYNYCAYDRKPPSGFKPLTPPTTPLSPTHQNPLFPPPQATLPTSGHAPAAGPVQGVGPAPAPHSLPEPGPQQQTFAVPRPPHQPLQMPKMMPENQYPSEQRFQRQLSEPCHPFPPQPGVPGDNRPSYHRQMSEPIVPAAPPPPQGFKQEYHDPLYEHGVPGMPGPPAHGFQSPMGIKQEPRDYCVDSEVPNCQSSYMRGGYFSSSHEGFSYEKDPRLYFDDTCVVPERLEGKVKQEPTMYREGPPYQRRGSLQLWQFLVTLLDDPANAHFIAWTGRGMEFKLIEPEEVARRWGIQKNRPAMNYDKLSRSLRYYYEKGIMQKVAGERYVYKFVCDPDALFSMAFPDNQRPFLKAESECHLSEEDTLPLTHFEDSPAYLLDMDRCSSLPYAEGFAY
# Sequence of HSF1 (Q00613 whole entry): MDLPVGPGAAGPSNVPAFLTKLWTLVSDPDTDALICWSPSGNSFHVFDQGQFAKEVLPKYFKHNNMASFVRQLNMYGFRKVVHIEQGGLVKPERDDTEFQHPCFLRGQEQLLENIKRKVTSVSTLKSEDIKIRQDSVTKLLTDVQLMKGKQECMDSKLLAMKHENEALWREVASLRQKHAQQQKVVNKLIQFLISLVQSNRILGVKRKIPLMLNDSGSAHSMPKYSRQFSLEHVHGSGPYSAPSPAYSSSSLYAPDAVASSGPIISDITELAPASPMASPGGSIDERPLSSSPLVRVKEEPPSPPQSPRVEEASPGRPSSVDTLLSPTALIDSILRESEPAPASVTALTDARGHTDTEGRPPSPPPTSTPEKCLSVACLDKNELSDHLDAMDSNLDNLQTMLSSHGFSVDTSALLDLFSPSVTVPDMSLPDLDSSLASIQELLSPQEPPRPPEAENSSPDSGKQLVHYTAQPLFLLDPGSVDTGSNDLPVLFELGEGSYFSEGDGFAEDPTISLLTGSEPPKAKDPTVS
# Sequence of ETV1 (P50549 whole entry): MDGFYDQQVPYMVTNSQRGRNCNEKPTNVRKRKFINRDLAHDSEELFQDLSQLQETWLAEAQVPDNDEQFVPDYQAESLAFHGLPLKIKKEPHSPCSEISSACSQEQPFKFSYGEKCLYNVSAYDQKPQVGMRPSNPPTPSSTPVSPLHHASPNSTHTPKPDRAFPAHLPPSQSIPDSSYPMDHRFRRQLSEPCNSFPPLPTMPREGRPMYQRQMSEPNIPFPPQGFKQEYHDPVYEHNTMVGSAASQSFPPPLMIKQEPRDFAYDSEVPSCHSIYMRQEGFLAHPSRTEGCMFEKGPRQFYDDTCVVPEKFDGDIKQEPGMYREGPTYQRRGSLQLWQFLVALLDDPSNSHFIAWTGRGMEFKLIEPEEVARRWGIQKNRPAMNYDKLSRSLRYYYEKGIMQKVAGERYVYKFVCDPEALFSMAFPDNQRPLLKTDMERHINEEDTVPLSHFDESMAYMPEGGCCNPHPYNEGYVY
# Sequence of ETV6 (P41212 whole entry): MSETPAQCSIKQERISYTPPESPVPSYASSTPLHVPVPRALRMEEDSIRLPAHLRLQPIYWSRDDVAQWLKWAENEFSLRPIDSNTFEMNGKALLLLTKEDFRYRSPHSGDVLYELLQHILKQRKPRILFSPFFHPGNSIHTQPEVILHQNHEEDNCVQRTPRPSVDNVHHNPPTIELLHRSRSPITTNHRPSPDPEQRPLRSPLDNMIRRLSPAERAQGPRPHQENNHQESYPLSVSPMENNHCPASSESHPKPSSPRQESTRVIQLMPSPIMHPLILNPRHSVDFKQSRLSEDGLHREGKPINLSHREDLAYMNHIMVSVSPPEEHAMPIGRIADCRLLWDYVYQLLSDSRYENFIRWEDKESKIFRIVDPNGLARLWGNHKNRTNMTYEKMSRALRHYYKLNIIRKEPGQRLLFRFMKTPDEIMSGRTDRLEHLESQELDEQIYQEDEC
sequence,measurement,setting,value
ATACGC,binding signal,[1],"1.05 fold enrichment (6-mer frequency, TF over GST control)"
same,binding signal,[2],"1.13 fold enrichment (6-mer frequency, TF over GST control)"
same,binding signal,[3],"1.04 fold enrichment (6-mer frequency, TF over GST control)"
same,binding signal,[4],"1.08 fold enrichment (6-mer frequency, TF over GST control)"
same,binding signal,[5],"1.18 fold enrichment (6-mer frequency, TF over GST control)"
same,binding signal,[6],"1.08 fold enrichment (6-mer frequency, TF over GST control)"
same,binding signal,[7],"1.13 fold enrichment (6-mer frequency, TF over GST control)"
same,binding signal,[8],"1.12 fold enrichment (6-mer frequency, TF over GST control)"
same,binding signal,[9],"1.18 fold enrichment (6-mer frequency, TF over GST control)"
same,binding signal,[10],"1.18 fold enrichment (6-mer frequency, TF over GST control)"
same,binding signal,[11],"1.14 fold enrichment (6-mer frequency, TF over GST control)"
same,binding signal,[12],"1.11 fold enrichment (6-mer frequency, TF over GST control)"
same,binding signal,[13],"1.2 fold enrichment (6-mer frequency, TF over GST control)"
same,binding signal,[14],"1.06 fold enrichment (6-mer frequency, TF over GST control)"
same,binding signal,[15],"1.11 fold enrichment (6-mer frequency, TF over GST control)"
same,binding signal,[16],"1.07 fold enrichment (6-mer frequency, TF over GST control)"
same,binding signal,[17],"1.2 fold enrichment (6-mer frequency, TF over GST control)"
